# Many of the other results were omitted from the sample, so hits are more common in it than they were.
# IL1B secr inh: qHTS for Inhibitors of Inflammasome Signaling: IL-1-beta AlphaLISA Primary Screen; THP-1 LPS/ATP IL-1B secretion, AlphaLISA, 16 h; stronger effect = lower value; activity change, % at 57.5 µM; hit rate 4.7% among 360,000; AID 743279, 2014; in the data active = activity change below about -50%; inconclusive = mostly about -30% to -49%
#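 Secreted IL-1B measured by AlphaLISA bead assay after 16 h compound exposure of THP-1 cells; compounds (final up to 57.5 uM) added 1 h before LPS (250 ng/mL) and ATP (1.25 mM) stimulation; lower signal means less secretion.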
# DT40 TDP1 no CPT: qHTS for Inhibitors of human tyrosyl-DNA phosphodiesterase 1 (TDP1): qHTS in cells in absence of CPT; DT40 Tdp1-/- hTDP1 cells, no CPT, ATP luminescence, 48 h; Potency, µM (top dose mostly 46.2 µM), inactives show top-dose activity change, negative = growth inhibition, hits mostly inhibitors; hit rate 15% among 420,000; AID 686978, 2013; also: potency is read from the fitted curve at half-maximal effect; nearly all actives have a fitted effect of over 55% in size
#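 Seeded 400 DT40-hTDP1 cells/well (vehicle DMSO, no 20 nM CPT); pinned compounds; ≥48 hr at 37 °C; CellTiter-Glo luminescence as viability measure.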
# 12-LOX inh: Primary qHTS assay for inhibitors of human arachidonate 12S-lipoxygenase (ALOX12): Round 2; Polyunsaturated fatty acid lipoxygenase ALOX12 (Homo sapiens), P18054; purified 12hLO, xylenol orange hydroperoxide absorbance; Potency, µM (doses to about 108 µM), without a hit: at the top dose activity change, negative = inhibition, hits mostly inhibitors; hit rate 1.1% among 580,000; AID 1671190, 2021; also: potency is read from the fitted curve at half-maximal effect
# Target sequence (P18054 whole entry, looked up): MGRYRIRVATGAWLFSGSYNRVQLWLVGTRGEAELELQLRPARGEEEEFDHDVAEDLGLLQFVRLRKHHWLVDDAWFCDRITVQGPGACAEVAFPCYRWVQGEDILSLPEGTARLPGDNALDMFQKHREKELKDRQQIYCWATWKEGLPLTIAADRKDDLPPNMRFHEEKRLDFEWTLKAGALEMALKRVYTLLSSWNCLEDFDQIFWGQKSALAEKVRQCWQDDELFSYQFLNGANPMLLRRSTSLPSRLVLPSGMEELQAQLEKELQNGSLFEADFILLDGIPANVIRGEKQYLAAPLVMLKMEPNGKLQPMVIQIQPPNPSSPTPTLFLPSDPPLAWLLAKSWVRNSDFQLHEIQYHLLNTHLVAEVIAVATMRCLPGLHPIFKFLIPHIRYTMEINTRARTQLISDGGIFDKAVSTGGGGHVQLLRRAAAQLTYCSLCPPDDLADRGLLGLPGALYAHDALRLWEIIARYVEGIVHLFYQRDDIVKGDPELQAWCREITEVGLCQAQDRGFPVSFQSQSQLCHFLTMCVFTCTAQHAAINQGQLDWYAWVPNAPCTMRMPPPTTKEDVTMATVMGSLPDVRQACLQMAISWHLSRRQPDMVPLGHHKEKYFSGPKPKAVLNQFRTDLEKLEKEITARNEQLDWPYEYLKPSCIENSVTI
#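 Purified human 12hLO (150 nM final) in 25 mM Hepes, 0.01% Triton X-100, pH 7.0 was preincubated 15 min at room temperature with compound. Then 40 uM arachidonic acid was added, 30 min. Hydroperoxide was read by Fe-XO absorbance ratio 573/405 nm.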
# HT1080 IDH1KD tx: qHTS for induction of synthetic lethality in tumor cells producing 2HG: qHTS for the HT-1080-IDH1KD cell line; AID 686971, 2013; HT-1080 IDH1 knockdown viability, ATP luminescence, 48 h; Potency, µM (doses to about 46.1 µM), for the others: at the highest dose activity, negative = toxicity, hits mostly cytotoxic; hit rate 2% among 360,000;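 also: potency is read from the fitted curve at half-maximal effect; 0% = DMSO wells and -100% = cell-free medium wells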
#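 Assay cells: HT-1080 with IDH1 knockdown, 750 per well, RPMI/5% FBS. Exposure: 48 h at 37 °C following 2 h pre-incubation. Read: CellTiter-Glo luminescence; fitted concentration-response, curve class assigned.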
# DT40 TDP1 CPT: qHTS for Inhibitors of human tyrosyl-DNA phosphodiesterase 1 (TDP1): qHTS in cells in presence of CPT; AID 686979, 2013; Potency, µM (titrated, usually from 46.2 µM), without a hit: at the top dose activity change, negative = growth inhibition, actives largely listed as inhibitors; hit rate 12% among 420,000; chicken DT40 Tdp1-/-;hTDP1 cells + 20 nM CPT, ATP luminescence, 48 h; also: potency is read from the fitted curve at half-maximal effect; nearly all actives have a fitted effect of over 55% in size
#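 Chicken DT40 Tdp1-/- cells stably complemented with human TDP1 were seeded at 400 cells/well in medium containing 20 nM camptothecin, exposed to pin-transferred compounds, and grown at 37 °C for at least 48 hr. Viability was read as ATP luminescence.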
# HT1080-NT tox: qHTS for induction of synthetic lethality in tumor cells producing 2HG: qHTS for the HT-1080-NT fibrosarcoma cell line. hit rate 1.6% among 360,000. HT-1080-NT fibrosarcoma viability, CellTiter-Glo ATP luminescence, 48 h. AID 686970, 2013. Potency, µM (top dose mostly 46.1 µM), inactives show at the top dose activity, negative = less viability, most hits filed as cytotoxic;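 also: NT is the 2HG producing partner of a matched IDH1 knockdown line; potency is read from the fitted curve at half-maximal effect; 0% = DMSO-treated cells and -100% = media-only wells without cells; nearly all actives have a fitted effect of over 55% in size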
#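 Viability by CellTiter-Glo luminescence after 48 h compound exposure at 37C of HT-1080-NT cells (750/well, RPMI, 5% FBS). % activity scaled between DMSO wells and medium-only wells, then curve-fitted and categorized by curve class.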
# An asterisk follows results filed as active; u = inconclusive; x = no result given; [ ] = remark or other dose. Unless noted, calls follow the shape of the dose curve; as a rule, active = well fitted curve in the direction sought with a large enough effect; inconclusive = small, poorly fitted or top-dose-only effect, or another doubt; inactive = no such curve, though single readings can be large; an effect the other way counts as inactive or inconclusive. Unless noted, % is scaled to controls: 0 for no effect and ±100 for the full control effect.
SMILES,IL1B secr inh,DT40 TDP1 no CPT,12-LOX inh,HT1080 IDH1KD tx,DT40 TDP1 CPT,HT1080-NT tox
COC(=O)[C@H](Cc1ccc(O)cc1)NC(=O)Cn1cnc(C(=O)Nc2ccc(C)c(C)c2)n1,24,-21%,10%,5%,-17%,5%
CCn1c(SCC(=O)c2ccc([N+](=O)[O-])cc2)nnc1-c1ccc(Cl)cc1,x,x,0%,x,x,x
COC(=O)c1cc(Oc2nc3ccccc3o2)cc(C(=O)OC)c1,x,x,25%,x,x,x
COc1cc2c(cc1OC)C(C)N(C(=O)c1cc3c(s1)-c1ccccc1OC3)CC2 (configuration not stated),-16,21µM*,465%,u,u,u
CS(=O)Cc1cccc(C(=O)NCC2(c3ccccc3)CCCCC2)c1 (configuration not stated),x,x,0%,x,x,x
Cc1cc(N2CCC(C)CC2)nc(-c2ccccc2O)n1,3,-16%,2%,-1%,-25%,-2%
O=C(CN1CCCc2nc(-c3ccccc3)ncc2C1=O)NC1CC1,x,x,7%,x,x,x
CCCCC(=O)Nc1ccc(S(=O)(=O)N2CCCCC2c2cccnc2)cc1 (configuration not stated),0,13µM*,0%,-10%,18µM*,-1%
CCOC(=O)N1CCN(C(=O)CCc2c(C)nc3c(c(C)nn3-c3ccc(C)c(C)c3)c2C)CC1,23,16µM*,-5%,-3%,u,-4%
CS(=O)(=O)Nc1ccccc1C(=O)NCCSc1ccc(Cl)cc1,17,u,-6%,-24%,u,u
O=[N+]([O-])c1ccc(C(c2sc3nc(-c4ccco4)nn3c2O)N2CCC3(CC2)OCCO3)cc1 (configuration not stated),x,6%,u,x,10%,x
COc1ccc(CNC(=O)CN2C(=O)COc3ccc(S(=O)(=O)Nc4ccccc4)cc32)cc1,x,u,-1%,x,u,x
O=C(N[C@@H]1C/C=C\C[C@@H](CC(=O)N(CCO)Cc2ccccc2)C(=O)NCCOC1=O)OCC1c2ccccc2-c2ccccc21,17,9.2µM*,x,2%,16µM*,-15%
COc1cccc(CNC(=O)c2cccc(NC(=O)c3nsc4ccccc34)c2)c1,x,21µM*,-1%,x,u,x
COc1ccc(CNC(=O)COc2cc(O)c3c(c2)OC(C)(C)CC3=O)cc1,-7,0.82µM*,-9%,0%,33µM*,4%
N#C/C(=C\c1ccc(OC(=O)c2ccccc2)cc1)C(=O)Nc1ccccc1C(F)(F)F,x,x,5%,x,x,x
CCc1cccc(-n2nnc(S(=O)(=O)c3ccc(OC)cc3)c2C)c1,x,u,-29%,x,-19%,x
O=C(NCC(c1ccco1)N1CCc2ccccc21)C(=O)Nc1ccccc1 (configuration not stated),27,u,u,-4%,-35%,-14%
Cc1ccc2c(c1)CCCN2CC(=O)Nc1cc(S(=O)(=O)N2CCCC2)ccc1Cl,12,15µM*,u,-9%,21µM*,-1%
CCOc1ccc(NS(=O)(=O)c2ccc(C(=O)N(C)CC(=O)Nc3ccc(OC)cc3)cc2)cc1,36,u,-14%,-15%,13µM*,-2%
CCNC(=S)NNC(=O)c1ccc(OC)cc1,29,-5%,5%,12%,-3%,7%

# High-throughput results from PubChem.
